# Shown are actives, neighbours in structure and some others; about 0.92% of the full set was active somewhere.
# CIT2-GFP yeast: yeast TOR pathway CIT2-GFP modulation; 0.065% of 320,000 active; GFP response vs DMSO, % at 10 µM; AID 2029; S. cerevisiae CIT2-GFP strain, flow cytometry, 3 h; 100 means same as DMSO wells;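 active means GFP response relative to DMSO above a set limit, near the screen mean plus 3 SD, cut at about 150% in these data; inconclusive means Fewer than 70 cells measured for a yeast strain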;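 further: ratio of well median GFP fluorescence to mean of DMSO wells on the plate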
# RPL19A TOR yeast: yeast TOR pathway RPL19A-GFP modulation | S. cerevisiae RPL19A-GFP strain, flow cytometry, 3 h; stronger effect = lower value | 0.3% of 330,000 active | percent response vs DMSO, % at 10 µM;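 active means percent response vs DMSO below 50%; inconclusive means fewer than 70 events counted for the yeast strain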;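 further: median channel GFP fluorescence of the barcoded RPL19A-GFP strain; ratio of sample median GFP to plate DMSO average so 100% = DMSO; lower means less RPL19A-GFP as with rapamycin TOR inhibition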
# MEP2-GFP yeast: yeast TOR pathway MEP2-GFP modulation. S. cerevisiae MEP2-GFP strain, flow cytometry GFP, 3 h; 100% = DMSO control level. GFP response vs DMSO, % at 10 µM. 0.51% of 330,000 active. AID 2016;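 active means GFP response versus DMSO above a set limit, roughly screen mean plus 3 SD, cut at about 180% in these data; inconclusive means fewer than 70 cells counted for a yeast strain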;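 further: median GFP fluorescence of the barcode-gated MEP2-GFP cells per well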
# AGP1-GFP MLPCN: yeast TOR pathway AGP1-GFP modulation | S. cerevisiae AGP1-GFP multiplex flow cytometry, 3 h; GFP as percent of DMSO wells | GFP response vs DMSO, % at 10 µM | AID 2066 | 0.02% of 320,000 active;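 active means GFP response relative to DMSO above a set limit, near screen average plus 3 SD, cut at about 150% in these data; inconclusive means fewer than 70 cells counted for the yeast strain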;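 further: median GFP channel fluorescence of the gated AGP1 strain per well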
# LAP4-GFP MLPCN: modulators of TOR pathway LAP4-GFP in S. cerevisiae. 0.34% of 320,000 active. GFP response vs DMSO, % at 10 µM. S. cerevisiae LAP4-GFP multiplex, flow cytometry GFP, 3 h; median GFP as percent of DMSO wells;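 active means GFP response vs DMSO above a set limit, about the screen mean plus 3 SD, cut at about 150% in these data; inconclusive means under 70 cell events counted for the yeast strain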
# * hit, by the source's call; ? = inconclusive; · = no result given; + = active, no number; [ ] = another dose, or the depositor's remark.
SMILES,CIT2-GFP yeast,RPL19A TOR yeast,MEP2-GFP yeast,AGP1-GFP MLPCN,LAP4-GFP MLPCN
Cc1ccc(CNC(=O)C2CCC(=O)N(CCCN3CCOCC3)C2)cc1 (stereo unspecified),102,105,104,102,99
Fc1ccc(CNc2ncccn2)cc1,?,30*[may fluoresce violet],190*[may fluoresce violet],?,60
Cc1noc(C)c1COc1cccc(C(=O)OC(C)C#N)c1 (stereo unspecified),?,20*[may fluoresce violet],307*[may fluoresce violet],35,99
COC(=O)/C=C1/S/C(=N/NC(=O)c2ccc(Cl)cc2Cl)NC1=O,?,95,177*[may fluoresce violet],39,113
O=C(Cc1ccc(Cl)cc1)NCCc1ccc(F)cc1,69,96,95,100,121
CCOc1cc(/C=C2/C(=N)N3C(=NC2=O)SN=C3S(C)(=O)=O)ccc1OS(=O)(=O)c1ccccc1,?,13*[may fluoresce violet],154,?,73
CC(=O)Nc1ccc(S(=O)(=O)N2CCCC2C(=O)Nc2ccc3c(c2)OCCO3)cc1 (stereo unspecified),107,96,103,102,103
COc1ccccc1C(=O)N1c2ccccc2Sc2ccccc21,104,100,106,105,98
O=C(c1ccccc1Br)N1N=C(c2ccccc2)CC1c1ccccc1F (stereo unspecified),?,19*[may fluoresce violet],790*[may fluoresce violet],?,65
Cc1ccc(Cn2c(=N)c(C#N)cc3c(=O)n4cccc(C)c4nc32)cc1,92,94,104,100,95
O=S1(=O)N=C(N2CCc3ccccc3C2)c2ccccc21,?,43*[may fluoresce violet],336*[may fluoresce violet],?,87
COc1ccc(C2(c3ccc(OC)cc3)NC(=O)N(CC(=O)Nc3ccccc3C(F)(F)F)C2=O)cc1,92,103,102,97,94
COC(=O)c1c(NC(=O)c2cccs2)sc2c1CCC(C)C2 (stereo unspecified),?,54,223*[may fluoresce violet],·,97
O=C(O)CCC(=O)OCC1CCCCC1,101,109,96,83,172*
COc1cccc(/C=N/NC(=O)CC2C(=O)NN=C2C)c1O (stereo unspecified),?,11*[may fluoresce violet],?,?,?
O=C(COC(=O)c1ccc2ccccc2n1)Nc1ncc(C(F)(F)F)cc1Cl,?,38*[may fluoresce violet],276*[may fluoresce violet],?,92
C#CCOCCOCCOCCNc1nc(N2CCN(C(=O)CCCCCCCCCCNC(=O)[C@H](CCCCN)n3cc(C[C@@H](C)CC)nn3)CC2)nc(N2CCN(C(=O)CCCCCCCCCCNC(=O)[C@H](CCCCN)n3cc(C[C@@H](C)CC)nn3)CC2)n1,87,69,105,92,216*
CCN(CC)S(=O)(=O)c1ccc(Cl)c(C(=O)Nc2cc(C)nn2-c2ccccc2C(F)(F)F)c1,99,100,103,96,88
CCN1/C(=C/c2ccc3cc(C)ccc3[n+]2CC)Sc2ccccc21,+[may fluoresce green],321,+[may fluoresce green],238*[may fluoresce green],605*[may fluoresce green]
CC(C)C(=O)N1CCN(c2ccccc2NC(=O)c2ccco2)CC1,?,39*[may fluoresce violet],292*[may fluoresce violet],?,88
O=C(CCC(=O)Nc1nnc(C2CCCCC2)s1)NCc1ccccc1,92,94,94,100,103
OC1COC(O)C(O)C1O (stereo unspecified),86,98,95,89,104
COCCn1c(SCC(=O)Nc2ccccc2F)nnc1-c1ccoc1C,100,106,102,101,94
COc1ccccc1OC(=O)c1cc2ccccc2oc1=O,101,104,109,97,102
COc1ccccc1C(=O)NC(=O)COC(=O)c1oc2ccccc2c1C,108,107,111,114,117
SMILES,CIT2-GFP yeast,RPL19A TOR yeast,MEP2-GFP yeast,AGP1-GFP MLPCN,LAP4-GFP MLPCN
CC1(C)CC(=O)C2=C(C1)OC1=C(C(=O)CC(C)(C)C1)C2c1ccc(O)cc1O,80,88,92,92,178*
Cc1ccc(C)c(N2C(=N)S/C(=C\c3ccc(-c4ccccc4C(=O)O)o3)C2=O)c1,103,99,108,102,110
COc1cccc(OCC(=O)N2CCCc3ccccc32)c1,103,86,222*,121,144
Cc1ccc(S(=O)(=O)Nc2ccc(C(OC(=O)c3ccccc3[N+](=O)[O-])(C(F)(F)F)C(F)(F)F)cc2)cc1,101,100,102,96,86
S=C(Sc1ccc(Cl)cc1)Sc1ccc(Cl)cc1,112,91,98,114,150*
COc1ccc2c(c1)CC/C(=C/c1cc(OC)c(OC)c(OC)c1)C2=O,93,103,107,111,111
Oc1ccc(/C=N/Nc2ncc(Cl)cc2Cl)cc1,109,104,108,102,94
C/C(CC(=O)Nc1cc(C)ccn1)=N\NC(=O)c1cccc(C)c1O,87,109,113,72,104
O=S1(=O)N=C(N2CCCc3ccccc32)c2ccccc21,89,99,104,94,96
S=C(NCCCN1CCOCC1)NCCCN1CCOCC1,90,96,94,100,108
CC(C)c1ccc2oc(=O)cc(CN3CCCCC3)c2c1,101,102,100,102,100
CC(c1ccncn1)N(C)C(=O)c1ccc2oc(Cc3ccccc3)nc2c1 (stereo unspecified),103,108,108,102,96
COc1ccccc1NC(=O)CC1C(=O)NCCN1C(=O)Nc1ccc(Cl)c(Cl)c1 (stereo unspecified),?,67,470*[may fluoresce violet],22,87
CC1(C(=O)NNC(=O)c2cccc([N+](=O)[O-])c2)CC1(Br)Br (stereo unspecified),105,98,95,96,94
COc1ccc(OC)c(NC(=O)CSc2ccc3nnc(-c4cccnc4)n3n2)c1,97,96,101,89,89
CC1CC(NS(=O)(=O)c2cccs2)CC(C)(C)C1 (stereo unspecified),64,101,88,75,105
Oc1ccc(Cl)cc1-c1cc(-c2ccco2)[nH]n1,100,·,252*,39,98
COC(=O)c1cc(C(=O)Nc2ccc(C)cn2)cc([N+](=O)[O-])c1,91,95,85,84,87
O=C(C[n+]1cc(Br)cc2ccccc21)c1ccc(Cl)cc1,?,24*[may fluoresce violet],454*[may fluoresce violet],?,66
CCC(C)c1ccc(N(C(=O)c2ccco2)C(C(=O)NC2CCCC2)c2cccnc2)cc1 (stereo unspecified),?,55,271*[may fluoresce violet],15,71
CCOC(=O)CN1C(=O)C(Sc2n[nH]c(-c3ccccc3)n2)CCc2ccccc21 (stereo unspecified),110,99,92,108,95
N#CC1=C(Nc2ccccc2)SC=C(c2ccc(F)cc2)N=C1N1CCOCC1,118,100,107,101,104
COC(=O)c1ccc(S(=O)(=O)N2CCOCC2)o1,159*[may fluoresce green],93,112,115,105
COc1ccc(/C=N/NC(=O)CCC(=O)Nc2ccc(Br)cc2)c(OC)c1,?,43*[may fluoresce violet],830*[may fluoresce violet],?,79
COC(=O)N1C(=O)[C@](Cc2ccccc2)(c2ccccc2)N1C(=O)OC,59,90,86,77,123
O=C(NC(=S)NNC(=O)c1ccco1)c1ccc(F)cc1,?,8.6*[may fluoresce violet],?,?,?
Cc1cc(C)c2c(N=NN3CCOCC3)[nH]nc2n1,151*,97,111,123,109

# Screening data as filed in PubChem BioAssay.
